These results are taken from publication PMC7862700, “An all-to-all approach to the identification of sequence-specific readers for epigenetic DNA modifications on cytosine”.

What all share (test): DAPPL (digital affinity profiling via proximity ligation, sequencing); 10 mM Tris-HCl pH 7.5, 50 mM NaCl, 1 mM DTT, 4% glycerol, room temperature, 30 min; GST-TFs on glutathione beads, 16-mer random dsDNA library, 0.1% formaldehyde crosslink after washing; high values mean tight binding
What all share (settings): protein: recombinant; tags: N-terminal GST; dsDNA, one strand shown

One test has as its target T1, ELK1 (Homo sapiens, UniProt P19419 1-428).
T1 sequence: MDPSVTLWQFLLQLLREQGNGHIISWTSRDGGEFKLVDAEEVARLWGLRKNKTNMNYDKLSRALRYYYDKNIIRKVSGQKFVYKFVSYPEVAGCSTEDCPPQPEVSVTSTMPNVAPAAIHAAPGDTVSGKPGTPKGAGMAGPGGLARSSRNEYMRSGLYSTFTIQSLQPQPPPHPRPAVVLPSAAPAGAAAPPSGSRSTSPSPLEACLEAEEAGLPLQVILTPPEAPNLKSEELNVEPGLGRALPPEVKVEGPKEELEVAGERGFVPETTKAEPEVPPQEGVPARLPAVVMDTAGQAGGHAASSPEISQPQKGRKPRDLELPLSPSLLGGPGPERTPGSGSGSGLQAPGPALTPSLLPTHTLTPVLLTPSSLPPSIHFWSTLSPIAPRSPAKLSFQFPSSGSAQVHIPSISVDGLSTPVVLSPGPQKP
The method, boiled down: (§1)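 Each value of binding signal is a hexamer's read frequency for a factor divided by the same hexamer's frequency in the tag-only sample. Barcoded, bead-captured GST fusions of human transcription factors made in yeast were pooled with that sample and incubated with 200 nmole of a random double-stranded 16-mer DNA library in Tris/NaCl/DTT/glycerol buffer at room temperature for 30 min. Washing, 0.1% formaldehyde crosslinking, proximity ligation, PCR and Illumina NextSeq500 sequencing followed.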

The target of the next test is T2, GABPA (Homo sapiens, UniProt Q06546 1-454).
T2 sequence: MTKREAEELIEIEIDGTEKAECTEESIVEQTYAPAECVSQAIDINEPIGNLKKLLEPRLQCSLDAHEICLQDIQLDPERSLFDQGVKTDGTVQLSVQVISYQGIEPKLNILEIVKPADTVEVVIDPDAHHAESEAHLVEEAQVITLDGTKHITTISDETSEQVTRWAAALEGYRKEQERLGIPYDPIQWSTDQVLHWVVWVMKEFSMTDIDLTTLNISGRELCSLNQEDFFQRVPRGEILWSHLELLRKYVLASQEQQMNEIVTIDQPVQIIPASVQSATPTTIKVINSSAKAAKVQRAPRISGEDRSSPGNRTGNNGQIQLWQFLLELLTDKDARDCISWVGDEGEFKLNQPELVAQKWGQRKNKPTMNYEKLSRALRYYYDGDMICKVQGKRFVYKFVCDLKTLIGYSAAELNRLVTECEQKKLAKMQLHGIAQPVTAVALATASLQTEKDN
The method, boiled down:
as §1

The next test has as its target ELF1 (Homo sapiens, UniProt P32519 1-619). The method, boiled down: as §1
In the next test the target is T3, EHF (Homo sapiens, UniProt Q9NZC4 1-300).
T3 sequence: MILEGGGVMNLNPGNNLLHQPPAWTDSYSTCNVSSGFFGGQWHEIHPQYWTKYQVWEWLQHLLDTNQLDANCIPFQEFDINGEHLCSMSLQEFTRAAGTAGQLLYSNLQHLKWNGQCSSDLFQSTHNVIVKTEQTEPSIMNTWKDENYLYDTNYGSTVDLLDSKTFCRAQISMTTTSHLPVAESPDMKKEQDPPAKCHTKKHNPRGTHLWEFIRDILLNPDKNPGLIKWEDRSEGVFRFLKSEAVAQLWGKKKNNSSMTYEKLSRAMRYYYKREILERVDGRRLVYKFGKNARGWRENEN
The method, boiled down:
as §1

The next test addresses SPIB (Homo sapiens, UniProt Q01892 1-262). The method, boiled down:
as §1

For a further test, the target named is T4, SPIC (Homo sapiens, UniProt Q8N5J4 1-248).
T4 sequence: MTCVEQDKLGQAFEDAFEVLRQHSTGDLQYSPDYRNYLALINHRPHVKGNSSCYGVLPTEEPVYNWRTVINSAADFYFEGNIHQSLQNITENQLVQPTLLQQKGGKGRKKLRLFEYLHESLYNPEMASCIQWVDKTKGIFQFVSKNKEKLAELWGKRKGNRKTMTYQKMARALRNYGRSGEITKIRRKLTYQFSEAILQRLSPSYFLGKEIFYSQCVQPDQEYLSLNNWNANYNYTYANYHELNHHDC
The method, boiled down: as §1

In the next test the target is ELF4 (Homo sapiens, UniProt Q99607 1-663). The method, boiled down: as §1
The target of the next test is T5, ELK4 (Homo sapiens, UniProt P28324-2 1-405).
T5 sequence: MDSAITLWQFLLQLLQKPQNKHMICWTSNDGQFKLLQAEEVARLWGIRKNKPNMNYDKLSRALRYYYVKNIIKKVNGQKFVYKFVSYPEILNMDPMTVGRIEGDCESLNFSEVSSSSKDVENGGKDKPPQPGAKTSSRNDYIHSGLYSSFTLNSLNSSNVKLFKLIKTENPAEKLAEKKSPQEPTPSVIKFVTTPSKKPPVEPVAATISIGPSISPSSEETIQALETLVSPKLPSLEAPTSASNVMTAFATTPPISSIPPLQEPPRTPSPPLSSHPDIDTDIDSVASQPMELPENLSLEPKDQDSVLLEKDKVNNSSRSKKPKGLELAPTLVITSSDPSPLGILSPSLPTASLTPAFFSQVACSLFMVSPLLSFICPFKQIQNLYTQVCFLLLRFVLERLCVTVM
The method, boiled down: as §1

In the next test the target is T6, ELF3 (Homo sapiens, UniProt P78545 1-371).
T6 sequence: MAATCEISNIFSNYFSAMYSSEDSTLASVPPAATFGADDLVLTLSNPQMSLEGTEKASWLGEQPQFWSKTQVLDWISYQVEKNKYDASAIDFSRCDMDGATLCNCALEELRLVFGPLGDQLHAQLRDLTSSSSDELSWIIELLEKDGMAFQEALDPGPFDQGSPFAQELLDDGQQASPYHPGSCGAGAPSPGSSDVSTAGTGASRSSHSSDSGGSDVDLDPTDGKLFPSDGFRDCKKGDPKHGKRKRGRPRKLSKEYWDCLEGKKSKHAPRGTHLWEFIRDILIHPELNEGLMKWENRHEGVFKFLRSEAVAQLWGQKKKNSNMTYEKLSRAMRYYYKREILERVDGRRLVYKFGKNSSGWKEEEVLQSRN
The method, boiled down: as §1

Another test addresses ETV1 (Homo sapiens, UniProt P50549 1-477). The method, boiled down:
as §1

Another test has as its target T7, ETV3L (Homo sapiens, UniProt Q6ZN32 1-361).
T7 sequence: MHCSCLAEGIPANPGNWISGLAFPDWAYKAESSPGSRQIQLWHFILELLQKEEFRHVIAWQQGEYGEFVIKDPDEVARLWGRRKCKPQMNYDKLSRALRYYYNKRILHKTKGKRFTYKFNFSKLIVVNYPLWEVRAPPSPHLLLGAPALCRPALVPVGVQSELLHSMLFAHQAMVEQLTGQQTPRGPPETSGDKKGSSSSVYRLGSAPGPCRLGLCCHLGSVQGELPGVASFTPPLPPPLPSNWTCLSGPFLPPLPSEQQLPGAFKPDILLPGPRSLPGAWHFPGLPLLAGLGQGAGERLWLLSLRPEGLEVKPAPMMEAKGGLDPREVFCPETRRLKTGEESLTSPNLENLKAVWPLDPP
The method, boiled down:
as §1

Another test deals with T8, ETS2 (Homo sapiens, UniProt P15036 1-469).
T8 sequence: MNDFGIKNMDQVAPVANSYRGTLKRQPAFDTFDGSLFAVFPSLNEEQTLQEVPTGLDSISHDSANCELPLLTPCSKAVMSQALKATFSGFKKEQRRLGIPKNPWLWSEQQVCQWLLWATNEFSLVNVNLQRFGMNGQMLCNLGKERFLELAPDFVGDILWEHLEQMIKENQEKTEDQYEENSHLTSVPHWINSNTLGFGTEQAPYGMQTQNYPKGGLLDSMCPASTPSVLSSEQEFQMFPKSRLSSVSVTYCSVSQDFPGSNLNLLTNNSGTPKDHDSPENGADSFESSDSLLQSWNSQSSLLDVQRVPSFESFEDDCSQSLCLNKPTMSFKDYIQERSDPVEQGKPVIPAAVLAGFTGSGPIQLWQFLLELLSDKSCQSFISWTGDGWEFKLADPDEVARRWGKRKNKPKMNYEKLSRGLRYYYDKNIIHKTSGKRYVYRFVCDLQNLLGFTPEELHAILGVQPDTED
The method, boiled down: as §1

In the next test the target is T9, SPDEF (Homo sapiens, UniProt O95238 1-335).
T9 sequence: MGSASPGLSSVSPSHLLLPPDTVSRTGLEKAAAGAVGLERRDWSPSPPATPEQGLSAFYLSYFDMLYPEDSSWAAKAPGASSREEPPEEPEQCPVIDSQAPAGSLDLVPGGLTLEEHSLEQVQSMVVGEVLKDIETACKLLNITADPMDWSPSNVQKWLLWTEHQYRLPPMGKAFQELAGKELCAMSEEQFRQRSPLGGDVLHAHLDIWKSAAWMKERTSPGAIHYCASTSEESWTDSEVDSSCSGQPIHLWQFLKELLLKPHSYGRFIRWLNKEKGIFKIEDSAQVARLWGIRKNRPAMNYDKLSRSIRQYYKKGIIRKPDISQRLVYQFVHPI
The method, boiled down: as §1

In the next test the target is T10, ETV7 (Homo sapiens, UniProt Q9Y603 1-341).
T10 sequence: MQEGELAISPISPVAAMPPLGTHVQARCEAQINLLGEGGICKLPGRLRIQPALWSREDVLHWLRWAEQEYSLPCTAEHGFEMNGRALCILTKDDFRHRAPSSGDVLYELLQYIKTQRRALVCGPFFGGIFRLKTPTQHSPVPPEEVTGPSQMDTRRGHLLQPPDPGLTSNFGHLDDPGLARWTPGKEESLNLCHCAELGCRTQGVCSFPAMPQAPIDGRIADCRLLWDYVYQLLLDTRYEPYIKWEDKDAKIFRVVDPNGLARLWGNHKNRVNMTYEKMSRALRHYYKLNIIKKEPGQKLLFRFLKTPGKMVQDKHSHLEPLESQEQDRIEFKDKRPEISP
The method, boiled down:
as §1

In another test the target is T11, ETV3 (Homo sapiens, UniProt P41162-2 1-143).
T11 sequence: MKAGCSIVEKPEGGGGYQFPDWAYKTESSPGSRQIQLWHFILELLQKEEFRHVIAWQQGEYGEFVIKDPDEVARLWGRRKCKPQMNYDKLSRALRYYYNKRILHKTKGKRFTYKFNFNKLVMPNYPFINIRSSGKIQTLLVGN
The method, boiled down:
as §1

The target in the next test is ETV6 (Homo sapiens, UniProt P41212 1-452). The method, boiled down:
as §1

The next test concerns the target SPI1 (Homo sapiens, UniProt P17947 1-270). The method, boiled down:
as §1

ELF1, sequence (P32519 whole entry): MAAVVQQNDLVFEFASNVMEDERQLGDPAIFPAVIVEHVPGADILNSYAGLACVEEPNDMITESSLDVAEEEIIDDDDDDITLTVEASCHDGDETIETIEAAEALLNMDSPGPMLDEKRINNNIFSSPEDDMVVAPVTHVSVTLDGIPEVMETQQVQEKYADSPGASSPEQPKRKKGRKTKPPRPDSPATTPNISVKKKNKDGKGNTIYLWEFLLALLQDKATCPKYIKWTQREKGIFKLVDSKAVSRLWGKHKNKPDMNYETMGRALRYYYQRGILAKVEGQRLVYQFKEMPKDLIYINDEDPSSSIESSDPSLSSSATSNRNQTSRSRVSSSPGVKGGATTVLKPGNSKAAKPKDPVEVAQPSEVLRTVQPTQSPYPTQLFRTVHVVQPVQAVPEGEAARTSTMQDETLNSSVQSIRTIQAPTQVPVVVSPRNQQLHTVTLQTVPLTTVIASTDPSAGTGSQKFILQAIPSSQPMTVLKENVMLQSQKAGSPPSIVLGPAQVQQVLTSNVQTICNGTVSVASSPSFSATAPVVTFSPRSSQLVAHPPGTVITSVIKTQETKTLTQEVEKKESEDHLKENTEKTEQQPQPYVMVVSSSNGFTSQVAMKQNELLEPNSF
ETV6, sequence (P41212 whole entry): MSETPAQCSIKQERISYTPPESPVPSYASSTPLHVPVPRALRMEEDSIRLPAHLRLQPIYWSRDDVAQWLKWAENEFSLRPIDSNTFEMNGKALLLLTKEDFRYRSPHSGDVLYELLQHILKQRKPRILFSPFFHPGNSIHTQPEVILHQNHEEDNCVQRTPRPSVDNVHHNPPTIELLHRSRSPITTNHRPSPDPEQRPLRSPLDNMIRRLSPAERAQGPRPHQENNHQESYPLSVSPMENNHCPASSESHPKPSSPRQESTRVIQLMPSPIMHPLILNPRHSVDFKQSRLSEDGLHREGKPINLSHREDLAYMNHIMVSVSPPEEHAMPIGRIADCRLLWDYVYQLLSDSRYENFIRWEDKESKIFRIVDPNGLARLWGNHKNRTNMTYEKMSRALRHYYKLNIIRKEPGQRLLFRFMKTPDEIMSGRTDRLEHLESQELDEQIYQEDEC
ELF4, sequence (Q99607 whole entry): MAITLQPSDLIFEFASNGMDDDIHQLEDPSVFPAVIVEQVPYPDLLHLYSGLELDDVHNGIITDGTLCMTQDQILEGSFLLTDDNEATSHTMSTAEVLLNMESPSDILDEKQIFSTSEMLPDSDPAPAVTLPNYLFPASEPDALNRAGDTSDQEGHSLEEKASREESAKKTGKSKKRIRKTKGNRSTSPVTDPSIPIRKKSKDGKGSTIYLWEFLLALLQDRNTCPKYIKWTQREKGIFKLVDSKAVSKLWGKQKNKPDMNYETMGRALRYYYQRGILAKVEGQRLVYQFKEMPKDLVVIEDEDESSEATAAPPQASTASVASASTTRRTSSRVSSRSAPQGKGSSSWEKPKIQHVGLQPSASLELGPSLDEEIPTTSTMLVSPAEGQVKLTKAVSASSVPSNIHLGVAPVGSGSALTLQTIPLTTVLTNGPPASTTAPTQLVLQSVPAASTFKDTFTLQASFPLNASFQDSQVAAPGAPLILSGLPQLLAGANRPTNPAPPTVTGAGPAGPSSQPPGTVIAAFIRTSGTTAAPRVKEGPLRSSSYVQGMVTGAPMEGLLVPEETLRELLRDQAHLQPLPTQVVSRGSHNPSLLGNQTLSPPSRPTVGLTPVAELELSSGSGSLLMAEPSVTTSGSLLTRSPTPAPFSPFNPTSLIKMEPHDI
ETV1, sequence (P50549 whole entry): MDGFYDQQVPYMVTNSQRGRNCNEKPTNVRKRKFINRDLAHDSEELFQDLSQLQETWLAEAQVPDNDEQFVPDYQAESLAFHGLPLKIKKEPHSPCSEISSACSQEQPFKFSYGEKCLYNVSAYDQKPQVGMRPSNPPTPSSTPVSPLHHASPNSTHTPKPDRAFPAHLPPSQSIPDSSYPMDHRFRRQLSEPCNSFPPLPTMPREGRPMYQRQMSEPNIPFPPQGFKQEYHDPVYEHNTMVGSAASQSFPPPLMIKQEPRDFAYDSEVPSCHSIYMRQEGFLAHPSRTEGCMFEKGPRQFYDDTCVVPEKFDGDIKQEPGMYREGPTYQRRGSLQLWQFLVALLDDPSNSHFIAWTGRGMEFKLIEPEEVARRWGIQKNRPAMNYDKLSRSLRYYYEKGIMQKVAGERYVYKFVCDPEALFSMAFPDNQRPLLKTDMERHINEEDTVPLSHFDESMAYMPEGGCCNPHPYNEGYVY
SPIB, sequence (Q01892 whole entry): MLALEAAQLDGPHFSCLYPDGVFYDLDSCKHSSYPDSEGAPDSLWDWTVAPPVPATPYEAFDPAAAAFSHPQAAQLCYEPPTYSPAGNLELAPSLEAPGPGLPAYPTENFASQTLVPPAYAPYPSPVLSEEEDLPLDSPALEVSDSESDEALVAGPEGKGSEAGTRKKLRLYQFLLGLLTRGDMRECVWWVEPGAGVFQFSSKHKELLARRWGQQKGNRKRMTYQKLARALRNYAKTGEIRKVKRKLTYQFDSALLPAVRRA

On to TAGATA, for which the binding signal with ELK1 was 1.03 fold enrichment (6-mer frequency, TF over GST control); with GABPA, 1.1 fold enrichment (6-mer frequency, TF over GST control); with ELF1, 1.06 fold enrichment (6-mer frequency, TF over GST control); with EHF, 1.06 fold enrichment (6-mer frequency, TF over GST control); with SPIB it was 1.05 fold enrichment (6-mer frequency, TF over GST control); with SPIC it was 1.17 fold enrichment (6-mer frequency, TF over GST control). In addition, the binding signal with ELF4 is 1.07 fold enrichment (6-mer frequency, TF over GST control); in the test with ELK4 it was 1.08 fold enrichment (6-mer frequency, TF over GST control); with ELF3, 1.08 fold enrichment (6-mer frequency, TF over GST control); with ETV1, 1.06 fold enrichment (6-mer frequency, TF over GST control); with ETV3L, 1.12 fold enrichment (6-mer frequency, TF over GST control); with ETS2, 1.05 fold enrichment (6-mer frequency, TF over GST control). In addition, the binding signal with SPDEF was 1.06 fold enrichment (6-mer frequency, TF over GST control); with ETV7, 1.02 fold enrichment (6-mer frequency, TF over GST control); in the test with ETV3, 1.01 fold enrichment (6-mer frequency, TF over GST control); in the test with ETV6, 1.01 fold enrichment (6-mer frequency, TF over GST control).

As for ATAAGT, the binding signal in the test with ELK1 was 1.05 fold enrichment (6-mer frequency, TF over GST control); with GABPA, 1.07 fold enrichment (6-mer frequency, TF over GST control); in the test with ELF1 it was 1.08 fold enrichment (6-mer frequency, TF over GST control); with EHF, 1.04 fold enrichment (6-mer frequency, TF over GST control); with SPI1, 1 fold enrichment (6-mer frequency, TF over GST control); in the test with SPIC it was 1.02 fold enrichment (6-mer frequency, TF over GST control). The binding signal with ELF4 is 1.1 fold enrichment (6-mer frequency, TF over GST control); with ELK4 it was 1.06 fold enrichment (6-mer frequency, TF over GST control); with ELF3, 1.09 fold enrichment (6-mer frequency, TF over GST control); with ETV3L, 1.05 fold enrichment (6-mer frequency, TF over GST control); in the test with ETS2, 1.06 fold enrichment (6-mer frequency, TF over GST control); in the test with SPDEF, 1.05 fold enrichment (6-mer frequency, TF over GST control). In addition, the binding signal with ETV7 was 1.05 fold enrichment (6-mer frequency, TF over GST control); in the test with ETV3, 1.03 fold enrichment (6-mer frequency, TF over GST control); with ETV6 it was 1.06 fold enrichment (6-mer frequency, TF over GST control).
